An excerpt weighted towards active compounds, which were near 4.1% of everything screened.
CASP6 VEID inh: inhibitors of human caspase-6; inhibition, % at 12.5 µM; purified caspase-6, Z-VEID-R110 cleavage fluorescence; P55212; actives 0.53% (n = 350,000); AID 686996;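 active means mean inhibition across replicates at least about 35%, with every replicate also reaching that limit, limit read from the data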;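 further: 0% = median of neutral control wells and 100% = no fluorescence left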
PglD inh: inhibitors of Campylobacter jejuni PglD acetyltransferase | purified PglD enzyme, DTNB colorimetric CoA detection | inhibition, % at 12.5 µM | actives 0.098% (n = 360,000); in the data active means inhibition above about 16%, passing the limit was not always enough
HIV Env fusion: blocks HIV Env-driven cell-cell fusion. HeLa-JRFL Env/CEM21 cell fusion, luciferase. inhibition, % at 12.3 µM. actives 1.1% (n = 360,000);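 active means mean replicate inhibition score of at least 50 and every replicate individually at or above 50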;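 further: 0% = plate neutral controls and 100% = maraviroc near 300 nM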
CFTR F508del cor: correctors of CFTR F508del function in bronchial epithelial cells; CFBE cells, YFP halide quenching; stimulated with forskolin plus potentiator P3; % fluorescence drop versus neutral controls; activity (quench increase), % at 7.58 µM; actives 0.36% (n = 350,000);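 active means mean added fluorescence quench of at least 8% versus neutral control, with both replicates also reaching 8%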;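 further: cells transiently co-express mutant CFTR-F508del with the halide-sensitive YFP; corrector assay measuring rescue of mutant channel to the surface after 24 h compound exposure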
ALR H2O2 inh: inhibitors of human sulfhydryl oxidase ALR | P55789 | purified ALR, DTT oxidation, H2O2 HRP-luminol luminescence | inhibition, % (concentration not given with the values) | actives 3.8% (n = 290,000);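 active means mean replicate inhibition above about 79%, with every replicate also reaching it, limit read from the data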
NSD2 inh: inhibitors of human histone methyltransferase NSD2 | inhibition, % at 12.5 µM | NSD2 peptide methylation, AlphaScreen, 120 min | O96028 | actives 0.54% (n = 310,000); in the data active means inhibition above about 50%
The depositor's hits bear a star; / = not tested or not shown; [ ] = dose if it differs, or a comment.

SMILES	CASP6 VEID inh	PglD inh	HIV Env fusion	CFTR F508del cor	ALR H2O2 inh	NSD2 inh
COc1ccc(S(=O)(=O)Nc2ccc3c(c2)C(=O)N([C@@H](C)CO)C[C@H](C)[C@@H](CN(C)C(=O)C2CCCCC2)OCCCC[C@H](C)O3)cc1	0	2	2[16.7 µM]	-5	/	/
CO[C@H]1CN(C)C(=O)c2cc(NC(=O)Nc3ccc(Cl)cc3)ccc2OC[C@H](C)N(C)C[C@@H]1C	-12	1	5[16.7 µM]	0	/	/
CC(=O)Nc1ccc(SCC(=O)N(CCC#N)c2cc(C)cc(C)c2)cc1	/	/	-65	/	98*	/
CCS(=O)(=O)N1CCC2(CC1)CN(C(=O)NC(C)C)[C@H](CO)c1c2c2ccc(OC)cc2n1C	1	/	/	-2	/	/
COc1ccc2c3c([nH]c2c1)[C@@H](CO)N(C(=O)CN(C)C)CC31CCN(CC2CC2)CC1	-43	/	/	0	/	/
COCCn1nnnc1CN(CCc1ccccc1)Cc1cc2cc(OC)ccc2[nH]c1=O	/	/	77*	/	-21	1
COCCNC(=O)CSc1cc(-c2ccccc2)c2ccc(OC)cc2n1	3	/	20	2	97*	/
O=C(C[C@@H]1CC[C@H]2[C@@H](COC[C@H](O)CN2Cc2cccc(C(F)(F)F)c2)O1)NCCc1ccccc1	13	-4	/	1	/	/
C[C@H](CO)N1C[C@H](C)[C@@H](CN(C)C(=O)c2ccccn2)Oc2ncc(-c3ccccc3F)cc2C1=O	1	-1	-6[16.7 µM]	-4	/	/
CC1C(=O)N(Cc2cn(CCC3OCCCO3)nn2)CCS(=O)(=O)N1Cc1ccc(-c2ccc(Cl)c(Cl)c2)cc1 (stereo unspecified)	-1	0	64*	2	/	/
CCN(CCNC(=O)c1cc(C)nn1-c1ccccc1)c1ccccc1	0	5	-9	0	99*	/
COc1cc2cnc(-c3ccccc3)c(-c3ccc(C(F)(F)F)cc3)c2cc1OC	/	1	84*	1	-2	/
COc1ccc(S(=O)(=O)n2nc(OC(=O)c3ccco3)cc2N)cc1	/	-3	-16	/	97*	-1
CC(=O)Nc1ccc(S(=O)(=O)N2CCCC2C(=O)Nc2ccc(F)cc2)cc1 (stereo unspecified)	-2	2	-5	-1	-20	1
CCC(=NCCc1c(C)[nH]c2ccc(OC(F)(F)F)cc12)C1=C(O)CC(c2ccccc2)CC1=O (stereo unspecified)	-5	/	-43	0	/	-1
Cc1cc2c(cc1C)N1C(=N)/C(=C\c3coc4ccccc4c3=O)C(=O)N=C1S2	/	/	/	/	/	-1
CCOc1cc(/C=N/Nc2ccccc2Cl)ccc1OCC(=O)O	25	2	-15	/	99*	3
COc1ccccc1NC(=S)NCc1ccc(F)cc1	4	-1	2	2	-24	-2
CN(c1ccccc1)S(=O)(=O)c1cccc(C(=O)OCC(=O)Nc2ccc(C(N)=O)cc2)c1	40*	2	-14	1	0	6
C[C@@H]1CN([C@H](C)CO)C(=O)c2cc(NC(=O)Nc3ccc(F)cc3)ccc2O[C@@H]1CN(C)Cc1ccccc1	0	6	-5[16.7 µM]	0	/	/
CC(C)C(=O)NCCSc1c[nH]c2ccccc12	-1	0	22	1	99*	/
CN(C)c1ccc2c(c1)[C@@H]1C[C@@H](CC(=O)NCc3ccccn3)O[C@@H](CO)[C@@H]1O2	40*	-1	-8[16.7 µM]	-5	/	/
Cc1ccc(S(=O)(=O)Nc2ccc(Br)cc2C(NCC(=O)O)c2ccccc2)cc1 (stereo unspecified)	/	-8	-39	/	5	-6
Cc1ccc(-c2ccc3c(c2)O[C@H](CN(C)C(=O)Nc2ccc(C(F)(F)F)cc2)[C@@H](C)CN([C@@H](C)CO)S3(=O)=O)cc1	2	0	28[16.7 µM]	8.7*	/	/
O=C(Nc1ccccc1)c1nc[nH]c1C(=O)Nc1ccccc1F	49*	0	-100	9.5*	/	/
SMILES	CASP6 VEID inh	PglD inh	HIV Env fusion	CFTR F508del cor	ALR H2O2 inh	NSD2 inh
Cc1ccc(NC(=S)NCCCN2CCOCC2)cc1	-26	/	0	/	39	-2
COc1ccc(Oc2c(OC)cc(NCc3ccc(CN)cc3)c3ncccc23)cc1	21	-2	-6	-3	/	76*
C[C@H](CO)N1C[C@H](C)[C@H](CN(C)S(=O)(=O)c2ccccc2)Oc2ccc(NS(=O)(=O)c3cccs3)cc2CC1=O	3	0	64*[16.7 µM]	0	/	/
COc1ccc(C2Nc3ccccc3NC3=C2C(=O)CC(C)(C)C3)cc1OC (stereo unspecified)	8	-6	-57	-2	73	-2
O=C(CSc1nc2ccccc2s1)NNC(=O)Nc1ccc(Cl)c(Cl)c1	/	0	/	/	-12	1
COc1ccc(C(=O)CN2C(=O)c3ccccc3S2(=O)=O)cc1Br	0	-3	15	1	-7	0
COc1ccc(NC2c3ncccc3C(=O)N2Cc2cccs2)cc1 (stereo unspecified)	6	/	10	-2	96*	1
COc1ccc(NC(=O)CC(=O)Nc2ccc(OC)cc2OC)c(OC)c1	/	12	-10	/	-26	-2
CCCC(=O)Nc1nc(C)c(-c2csc(Nc3ccccc3OC)n2)s1	4	4	17	3	-18	/
COc1ccc(Nc2n[nH]c(N)c2C(N)=O)cc1	2	/	-16	1	99*	0
CC(C)(C)NC(=O)CN(C(=O)CS(=O)CC(=O)Nc1ccc(F)cc1)c1cccc(F)c1 (stereo unspecified)	-1	-3	8	-2	-2	-4
CCCCN1C(=O)C2Cc3c([nH]c4ccccc34)CN2C1=S (stereo unspecified)	7	/	-8	1	89*	/
COc1ccc(Nc2nc(N)c3ccccc3n2)c(OC)c1	-1	-1	-62	-1	84*	/
CCN(CC)c1ccc(CN(C(=O)c2cc(OC)c(OC)c(OC)c2)C2CCS(=O)(=O)C2)cc1 (stereo unspecified)	1	-2	/	/	94*	6
COc1ccccc1N1CCN(C(=O)CN(CCc2ccccc2)S(C)(=O)=O)CC1	/	-4	-18	/	32	-1
C[C@H](CO)N1C[C@H](C)[C@H](CN(C)S(=O)(=O)c2ccc(F)cc2)Oc2ccc(NC(=O)Cc3cn(C)c4ccccc34)cc2CC1=O	0	2	56*[16.7 µM]	1	/	/
O=C(C1CCCC1)N1CCCCN2[C@H](C1)[C@H](c1ccc(C#CC3(O)CCCC3)cc1)[C@@H]2CO	1	-1	/	-4	/	/
COc1ccccc1NC(=O)CSc1ccc(-c2ccccn2)nn1	-8	5	-36	8.1*	13	-1
O=C(NCCCN1CCOCC1)c1ccc2nc(-c3ccc(F)cc3)c(-c3ccc(F)cc3)nc2c1	/	/	/	/	/	4
Cc1ccc(NC(=O)CSc2nnc(Cc3csc(C)n3)o2)c(C)c1	62*	/	-25	-8	7	-1
CCCN1C(=O)c2ccc(C(=O)Nc3ccccc3C(=O)O)cc2C1=O	0	-1	-37	-2	97*	-1

Screening data from PubChem BioAssay.
